# This excerpt belongs to a sample that is enriched for hits.
# miR122 inh: miR-122 suppressors via Renilla sensor increase, primary screen, cell-based, Huh7 psiCHECK-miR122, Renilla luciferase, single point; 48 h; activation, % at 12.5 µM; 340,000 compounds, 0.14% hits;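 active means mean activation of 30% or more, with every replicate also reaching 30%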;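 further: 0% = median of neutral control wells and 100% = median of positive control wells; higher luciferase signal means stronger suppression of miR-122 activity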
# * hit, by the source's call.
SMILES,miR122 inh
CCC(=O)N(C)C[C@H]1Oc2cc(-c3cccnc3)ccc2S(=O)(=O)N([C@@H](C)CO)C[C@H]1C,2
C[C@H]1CN([C@@H](C)CO)C(=O)c2cc(-c3cncnc3)cnc2O[C@@H]1CN(C)Cc1cncnc1,6
COCC(=O)Nc1ccc2c(c1)OC[C@@H](C)N(C(C)=O)C[C@H](C)[C@@H](OC)CN(C)C2=O,-1
C[C@@H]1CN([C@H](C)CO)S(=O)(=O)c2ccc(C3=CCCC3)cc2O[C@@H]1CN(C)C(=O)C1CCOCC1,34*
CN(C)CCNc1ncnc2c1sc1nc(N3CCOCC3)c3c(c12)CC(C)(C)SC3,56*
Cc1ccc(C)c(CSc2nnc(-c3cccnc3)o2)c1,-356
C[C@@H]1CN([C@@H](C)CO)S(=O)(=O)c2ccc(-c3ccncc3)cc2O[C@H]1CN(C)Cc1ccccn1,1
COc1cccc(CNC(=O)C[C@@H]2CC[C@H]3[C@H](COc4ccc(NC(C)=O)cc4C(=O)N3C)O2)c1,37*
O=C(COC(=O)Cc1ccc(S(=O)(=O)N2CCOCC2)s1)Nc1ccc2c(c1)OCO2,31*
COCC#Cc1ccc2c(c1)O[C@H](CN(C)Cc1cncnc1)[C@H](C)CN([C@H](C)CO)S2(=O)=O,-14
CCCNC(=O)N(C)C[C@@H]1Oc2ncc(C#CCC3CCCC3)cc2C(=O)N([C@H](C)CO)C[C@H]1C,1
C[C@@H]1CN([C@@H](C)CO)C(=O)c2cc(-c3ccc(F)cc3)cnc2O[C@H]1CN(C)Cc1ccc(C(=O)O)cc1,5
COCC(=O)Nc1ccc2c(c1)C(=O)N(C)C[C@H](OC)[C@H](C)CN(C(=O)COC)[C@@H](C)CO2,-2
COCCNC(=O)C[C@@H]1CC[C@H]2[C@H](COc3ccc(NC(=O)Cc4ccccc4)cc3C(=O)N2C)O1,-107
CO[C@@H]1CN(C)C(=O)c2cc(NC(=O)NC(C)C)ccc2OC[C@@H](C)N(C(=O)NC(C)C)C[C@@H]1C,0
C[C@@H]1CN([C@H](C)CO)S(=O)(=O)c2ccc(-c3ccc(C#N)cc3)cc2O[C@@H]1CN(C)C(=O)C1CC1,6
COc1cccc(NS(=O)(=O)c2c(C)cc(C)cc2C)c1,-399
COCC(=O)Nc1ccc2c(c1)C(=O)N(C)[C@@H]1CC[C@H](CC(=O)NCc3ccccc3F)O[C@H]1CO2,50*
CO[C@@H]1CN(C)C(=O)c2cc(NC(=O)Nc3ccccc3)ccc2OC[C@@H](C)NC[C@@H]1C,-1
C[C@H](CO)N1C[C@H](C)[C@H](CN(C)C(=O)c2ccccn2)Oc2ncc(C#Cc3ccccc3)cc2C1=O,3
CCCNC(=O)N(C)C[C@H]1Oc2ncc(C#Cc3ccccc3F)cc2C(=O)N([C@@H](C)CO)C[C@H]1C,7
CC(C)C#Cc1cnc2c(c1)C(=O)N([C@H](C)CO)C[C@H](C)[C@H](CN(C)C(=O)CC1CC1)O2,-2
C[C@H]1CN([C@@H](C)CO)C(=O)c2cc(C#Cc3ccccn3)cnc2O[C@H]1CN(C)C(=O)c1cnccn1,-2
COc1cccc(C#Cc2ccc3c(c2)O[C@H](CN(C)S(=O)(=O)c2ccccc2F)[C@@H](C)CN([C@H](C)CO)S3(=O)=O)c1,-19
C[C@@H]1CN([C@H](C)CO)C(=O)c2cc(C#Cc3cccc(F)c3)cnc2O[C@@H]1CN(C)C(=O)C1CC1,7
SMILES,miR122 inh
CO[C@@H]1CN(C)C(=O)c2cc(NC(=O)Cc3ccccc3)ccc2OC[C@@H](C)N(C)C[C@@H]1C,2
CCn1c(Cl)c(C=O)s/c1=N\S(=O)(=O)c1ccccc1,72*
C[C@H]1CN([C@@H](C)CO)C(=O)c2cc(-c3ccncc3)cnc2O[C@H]1CN(C)C(=O)C1CCOCC1,-1
COc1ccc(NS(=O)(=O)c2cc(NS(=O)(=O)c3cccs3)ccc2C)cc1,-94
CC(OC(=O)c1cccc(S(=O)(=O)Nc2cccc(C(F)(F)F)c2)c1)C(=O)Nc1ccc2c(c1)OCCO2 (stereo unspecified),-101
COc1ccc(Cn2c(SCc3ccccc3C)nc3cc(OC)c(OC)cc3c2=N)cc1,62*
C[C@@H]1CN([C@@H](C)CO)C(=O)c2cc(Br)cnc2O[C@@H]1CN(C)C(=O)c1cccnc1,-5
CO[C@@H]1CN(C)C(=O)c2ccc(NC(=O)Nc3cccc(F)c3)cc2OC[C@@H](C)N(C)C[C@@H]1C,0
CCCNC(=O)N(C)C[C@H]1Oc2ncc(C#CCC3CCCC3)cc2C(=O)N([C@@H](C)CO)C[C@H]1C,5
C[C@H](O)C#Cc1cnc2c(c1)C(=O)N([C@@H](C)CO)C[C@@H](C)[C@@H](CN(C)Cc1cncnc1)O2,1
NC(=O)c1cn(-c2ccccc2)nc1-c1cc2ccccc2oc1=O,77*
COc1cc(Cl)cc(/C=N\NC(=O)c2ccc3c(c2)OCO3)c1O,41*
CCC(=O)N1[C@H](CO)[C@H](c2ccccc2)[C@@H]1CN(CC)C(=O)c1ccccc1,36*
COc1ccc(OC)c(Nc2cc(C)nc3ccc(C)cc23)c1,32*
COc1ccc(-c2cnc3c(c2)C(=O)N([C@@H](C)CO)C[C@H](C)[C@H](CN(C)Cc2ccccn2)O3)cc1,4
C/C=C/c1cnc2c(c1)C(=O)N([C@H](C)CO)C[C@H](C)[C@@H](CN(C)C(=O)c1cccnc1)O2,1
C[C@@H]1CN([C@@H](C)CO)C(=O)Cc2cc(NC(=O)C3CCCCC3)ccc2O[C@H]1CN(C)Cc1ccc(-c2ccccc2)cc1,33*
C[C@H]1CN([C@@H](C)CO)C(=O)c2cc(C#Cc3ccccn3)cnc2O[C@H]1CN(C)Cc1cccnc1,-1
C[C@H]1CN([C@@H](C)CO)S(=O)(=O)c2ccc(/C=C/c3ccccc3)cc2O[C@H]1CN(C)C(=O)Nc1cccc(F)c1,-13
CC(C)CC#Cc1cnc2c(c1)C(=O)N([C@@H](C)CO)C[C@@H](C)[C@H](CN(C)C(=O)Nc1cccc(F)c1)O2,-11
C[C@@H]1CN([C@@H](C)CO)C(=O)c2cc(-c3ccc(C(=O)N(C)C)cc3)cnc2O[C@@H]1CN(C)Cc1ccc(C(=O)O)cc1,-1
COc1ccc(CN(C)C[C@@H]2OCCCC[C@H](C)Oc3ccc(NC(=O)Nc4ccc(C(F)(F)F)cc4)cc3C(=O)N([C@H](C)CO)C[C@H]2C)cc1,32*
COc1cccc(S(=O)(=O)N(C)C[C@H]2Oc3ncc(C#CCC(C)C)cc3C(=O)N([C@H](C)CO)C[C@H]2C)c1,0
CCCNC(=O)C[C@H]1CC[C@H]2[C@H](COc3ccc(NC(=O)Cc4cccs4)cc3C(=O)N2C)O1,-167
COCC(=O)N(C)C[C@H]1Oc2cc(C#CC3CC3)ccc2S(=O)(=O)N([C@H](C)CO)C[C@H]1C,10
SMILES,miR122 inh
COCC(=O)N(C)C[C@H]1Oc2cc(-c3cncnc3)ccc2S(=O)(=O)N([C@H](C)CO)C[C@@H]1C,-2
C[C@H](CO)N1C[C@H](C)[C@H](CN(C)C(=O)c2cnccn2)Oc2ncc(C#Cc3ccccn3)cc2C1=O,7
CC(=O)N1[C@H](CN(C(=O)c2ccc(F)cc2)C(C)C)[C@H](c2ccccc2)[C@@H]1CO,67*
C[C@H](CO)N1C[C@H](C)[C@H](CN(C)C(=O)NC2CCCC2)Oc2ncc(Br)cc2C1=O,-3
CO[C@H]1CN(C)C(=O)c2cc(NC(=O)Nc3ccccc3)ccc2OC[C@H](C)NC[C@H]1C,-4
C[C@H](CO)N1C[C@H](C)[C@@H](CN(C)C(=O)c2cccnc2)Oc2ncc(/C=C/c3ccccc3)cc2C1=O,4

# Screening results deposited in PubChem BioAssay by Broad Institute.
